LAP4 TOR yeast: alters LAP4-GFP fluorescence in TOR pathway yeast screen | S. cerevisiae LAP4-GFP multiplex, flow cytometry GFP, 3 h; median GFP as percent of DMSO wells | GFP response vs DMSO, % at 10 µM | actives 0.34% (n = 320,000) | AID 2023;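 active = GFP response vs DMSO above a set limit, about the screen mean plus 3 SD, cut at about 150% in these data; inconclusive = under 70 cell events counted for the yeast strain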
CIT2 TOR yeast: modulators of TOR pathway CIT2-GFP in S. cerevisiae; S. cerevisiae CIT2-GFP strain, flow cytometry, 3 h; 100 means same as DMSO wells; GFP response vs DMSO, % at 10 µM; actives 0.065% (n = 320,000);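 active = GFP response relative to DMSO above a set limit, near the screen mean plus 3 SD, cut at about 150% in these data; inconclusive = Fewer than 70 cells measured for a yeast strain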;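 also: ratio of well median GFP fluorescence to mean of DMSO wells on the plate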
AGP1-GFP MLPCN: alters AGP1-GFP fluorescence in TOR pathway yeast screen. S. cerevisiae AGP1-GFP multiplex flow cytometry, 3 h; GFP as percent of DMSO wells. AID 2066. actives 0.02% (n = 320,000). GFP response vs DMSO, % at 10 µM;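 active = GFP response relative to DMSO above a set limit, near screen average plus 3 SD, cut at about 150% in these data; inconclusive = fewer than 70 cells counted for the yeast strain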;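 also: median GFP channel fluorescence of the gated AGP1 strain per well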
RPL19A-GFP yeast: alters RPL19A-GFP fluorescence in TOR pathway yeast screen. S. cerevisiae RPL19A-GFP strain, flow cytometry, 3 h; hits give low values. percent response vs DMSO, % at 10 µM. actives 0.3% (n = 330,000). AID 2025;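 active = percent response vs DMSO below 50%; inconclusive = fewer than 70 events counted for the yeast strain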;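 also: median channel GFP fluorescence of the barcoded RPL19A-GFP strain; ratio of sample median GFP to plate DMSO average so 100% = DMSO; lower means less RPL19A-GFP as with rapamycin TOR inhibition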
MEP2-GFP yeast: alters MEP2-GFP fluorescence in TOR pathway yeast screen; S. cerevisiae MEP2-GFP strain, flow cytometry GFP, 3 h; 100% = DMSO control level; GFP response vs DMSO, % at 10 µM; actives 0.51% (n = 330,000); AID 2016;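 active = GFP response versus DMSO above a set limit, roughly screen mean plus 3 SD, cut at about 180% in these data; inconclusive = fewer than 70 cells counted for a yeast strain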;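 also: median GFP fluorescence of the barcode-gated MEP2-GFP cells per well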
Starred values were filed as active, the others as inactive; u = inconclusive; x = no result given; + = active, no number; [ ] = remark or other dose. The list is not random: actives were taken first. Their share in the collection is about 0.89%.

SMILES | LAP4 TOR yeast | CIT2 TOR yeast | AGP1-GFP MLPCN | RPL19A-GFP yeast | MEP2-GFP yeast
CCOCCCNC(=O)/C(C#N)=C/c1ccc(-c2ccc(S(=O)(=O)N3CCOCC3)cc2)o1 | 89.5 | 96.1 | 100.5 | 101.0 | 98.4
CCNc1nc(-c2ccc(Cl)cc2)cs1 | 167.3* | 86.1 | 87.4 | 85.9 | 91.2
N#Cc1ccc(-c2nc3ccc(Br)cc3c(=O)n2O)cc1 | 131.2 | 79.9 | 87.5 | 85.2 | 96.1
O=C(CSCc1c(Cl)cccc1Cl)NCc1ccccn1 | 108.3 | 103.0 | 112.0 | 102.1 | 103.4
OCC(O)C1OC(Nc2ccc(Cl)cc2)C(O)C1O (stereo not given) | 114.6 | u | u | 55.9 | 309.9*[may fluoresce violet]
COc1ccccc1NC(=O)COC(=O)c1ccc2ccccc2n1 | 95.6 | 88.0 | 88.9 | 94.8 | 93.0
CCOc1cccc(/C=C(\C#N)C(=O)NC2CC2)c1 | 141.2 | 90.3 | 100.5 | 95.6 | 93.5
CCOC(=O)c1c2ccccc2[n+]([O-])n1[C@@H](C)C(N)=O | 105.0 | u | u | 30.3*[may fluoresce violet] | 281.4*[may fluoresce violet]
C=CCn1c(=O)c2ccccc2n2nnc(C(=O)OCC)c12 | 111.3 | 88.1 | 92.5 | 95.4 | 102.0
COc1ccccc1C(=O)Nc1nsc(-c2ccccc2)n1 | 151.3* | 79.0 | 83.5 | 93.4 | 86.7
Oc1[nH]c(N=C2N=c3ccccc3=N2)c2ccccc12 | 131.4 | u | 18.3 | 89.6 | 190.5*[may fluoresce violet]
Cc1cc(C)n(-c2nc(NC(C)C)nc(NC(C)C)n2)n1 | 100.4 | u | u | 17.8*[may fluoresce violet] | 355.4*[may fluoresce violet]
O=C(NCCNC(=O)c1ccccn1)c1cccc(F)c1 | 97.0 | 113.1 | 108.3 | 106.0 | 112.7
O=C(Cc1cccc2ccccc12)Nc1ccccc1Br | 90.3 | 98.9 | 100.3 | 101.9 | 107.1
C/C(=N\NC(=O)c1c(Br)c(C)nn1C)c1cccc(NC(=O)C2CCC2)c1 | 137.6 | 162.3* | 126.1 | 89.0 | 156.5
CCCCOC(=O)c1ccc(NC(=S)NC(=O)c2c(Cl)cnn2CC)cc1 | 83.1 | u | x | 38.6*[may fluoresce violet] | 406.0*[may fluoresce violet]
Nn1c(CSc2ccccn2)nc2ccccc2c1=O | 57.1 | u | u | 63.4 | 261.3*[may fluoresce violet]
Cc1cccc(CNC(=O)CCn2ccc3cc(S(=O)(=O)N4CCCC4)ccc32)c1 | 67.3 | u | u | 17.5*[may fluoresce violet] | 161.1
O=C(Nc1cccnc1Cl)c1cccnc1Cl | 87.1 | 87.9 | 86.8 | 93.5 | 93.2
CC(C)C1N(C(N)=S)N=CC1(C)C (stereo not given) | x | x | x | 48.6*[may fluoresce violet] | 664.2*[may fluoresce violet]
O=C(CCN1CCCCC1)c1ccccc1 | 100.5 | 107.8 | 105.9 | 100.2 | 99.6
O=C(Nn1c(Cc2ccccc2)nc2ccccc2c1=O)c1c(O)c2cccc3c2n(c1=O)CCC3 | 103.2 | 92.9 | 102.8 | 94.8 | 91.2
CCOc1ccc(OCC)c(NC(=O)C2CCN(S(=O)(=O)c3ccc4c(c3)CC(C)N4C(C)=O)CC2)c1 (stereo not given) | 95.8 | 90.8 | 91.1 | 98.7 | 98.0
COc1ccc(-c2[nH]ncc2-c2ccc(Cl)cc2)c(O)c1 | 152.6* | 90.8 | 68.2 | 76.8 | 83.3
O=S(=O)(c1ccccc1)N(Cc1ccccn1)Cc1ccccn1 | 86.5 | 104.5 | 93.7 | 105.5 | 107.1
SMILES | LAP4 TOR yeast | CIT2 TOR yeast | AGP1-GFP MLPCN | RPL19A-GFP yeast | MEP2-GFP yeast
Cn1c(=O)[nH]c(=O)c2c1nc(N1CCCCC1)n2CCOc1ccccc1 | 90.5 | 117.9 | 26.4 | x | 218.2*
Cc1ccccc1CN(c1ccc(C(N)=O)cc1)S(C)(=O)=O | 101.7 | u | u | 16.7*[may fluoresce violet] | 309.9*[may fluoresce violet]
COc1cccc(OC)c1C(=O)Nc1ccc(N2CCCC2)cc1 | 89.5 | 109.3 | 100.4 | 104.8 | 106.7
COC(=O)c1cc(S(=O)(=O)Nc2nn(C)c3cccc(F)c23)oc1C | 113.8 | 99.5 | 108.6 | 100.5 | 104.4
COC(=O)NC1CCC(CC2CCC(NC(=O)OC)CC2)CC1 (stereo not given) | 212.1* | 121.3 | 99.1 | 97.8 | 698.3*
O=C(NN=C1CCN(Cc2ccccc2)CC1)c1ccccc1 | 97.7 | 103.2 | 102.8 | 98.6 | 102.7
CCN(CC)c1ccc2cc(C(C)=O)c(=O)oc2c1 | 106.0 | u | x | 18.9*[may fluoresce violet] | 310.6*[may fluoresce violet]
COC(=O)CN(c1ccc(OC)cc1)S(=O)(=O)c1ccc(OC)c(OC)c1 | 103.0 | 104.1 | 100.5 | 98.7 | 103.1
O=C(OCc1nnc(-c2ccc([N+](=O)[O-])cc2)o1)C1CC(=O)N(CCc2ccccc2)C1 (stereo not given) | 97.1 | 92.2 | 93.0 | 93.9 | 92.3
CCOc1ccccc1-c1noc(CCC(=O)Nc2cccnc2)n1 | 88.1 | 89.1 | 68.4 | 67.7 | 222.6*
CC/C(=N/NC(=O)CNc1ccc(Cl)cc1C)c1ccccc1 | 87.0 | u | 15.2 | 77.5 | 480.9*[may fluoresce violet]
CC(=O)c1cccc(NC(=O)Nc2ccccc2)c1 | 79.3 | u | 80.0 | 57.2 | 581.7*[may fluoresce violet]
Cc1cccn2c(=O)c(/C=C(\C#N)C(=O)NC3CCS(=O)(=O)C3)c(Oc3ccccc3Cl)nc12 (stereo not given) | 67.1 | u | u | 50.7 | 233.5*[may fluoresce violet]
COc1ccccc1N1CCN(C(=O)COc2ccc(Cl)cc2)CC1 | 103.5 | 84.6 | 91.6 | 93.4 | 96.8
COc1ccc(C(=O)Nc2c(O)ccc3ccccc23)cc1OC | 104.6 | u | u | 43.4*[may fluoresce violet] | 489.1*[may fluoresce violet]
CCCc1cc(=O)oc2c(CN3CCCC3)c(O)c(Cl)cc12 | 94.5 | 99.9 | 77.7 | 91.8 | 108.7
COc1ccc(OCCC(=O)OCC(=O)NC(=O)NC(C)C)cc1 | 96.8 | 94.2 | 97.6 | 97.2 | 101.8
O=[N+]([O-])c1c(Nc2ccc(O)cc2)cc(N2CCOCC2)c2nonc12 | 103.6 | 94.0 | 99.9 | 102.0 | 100.7
CCC(C)Nc1nc(N)c([N+](=O)[O-])c(Nc2cc(OC)ccc2OC)n1 (stereo not given) | x | x | x | 77.0 | 265.3*[may fluoresce violet]
Cc1ccc(C2CC(=O)Nc3sc(C(N)=O)c(N)c32)cc1 (stereo not given) | 99.9 | 108.2 | 102.1 | x | 104.7
Cc1nnc(N2CCCC(C(=O)NCc3ccc(OC(C)C)cc3)C2)c2nn(-c3ccccc3)c(C)c12 (stereo not given) | 62.0 | u | u | 47.7*[may fluoresce violet] | 252.9*[may fluoresce violet]
O=C(c1ccc([N+](=O)[O-])o1)N1CCN(c2nc3c(Cl)cccc3s2)CC1 | 128.3 | 94.6 | 101.6 | 95.2 | 94.8
O=S(=O)(c1ccccc1)N1CCN(CC2CC3C=CC2C3)CC1 (stereo not given) | 106.4 | 104.3 | 101.3 | 100.1 | 104.8

Screens (PubChem)
